Screening results (PubChem BioAssay)
In the library only some 1.4% were active in any assay of this set; here they are far more common.
IL2 activator = activates IL-2 in a cell-based reporter assay; activation, % (series mostly up to about 46 µM); 0.065% of 360,000 active; AID 652025; IL-2 activation reporter assay, cell-based qHTS; stimulated with anti-CD3/CD4/CD28 beads; in transgenic mouse T cells; in the data active = activation above about 50%; inconclusive = mostly about 30% to 49%; note: 0% is about no effect
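Screening format: compound pinned onto unstimulated transgenic mouse T cells, 60 min incubation, then anti-CD3/anti-CD4/anti-CD28 bead stimulation for 18 hours at 37 degrees C, followed by EGFP and DsRed detection.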
N370S GC = N370S glucocerebrosidase modulation, Gaucher chaperone candidate. P04062. N370S GC spleen homogenate, 4MU-glucoside fluorescence. Potency, µM (top dose mostly 59.4 µM), for inactives: top-dose activity change, negative = inhibition, usual class: inhibitors. 0.092% of 330,000 active. AID 2101;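 note: potency is the fitted concentration of half-maximal effect; 0% = full enzyme activity and -100% = no enzyme basal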
a7 integrin act = activators of alpha7 integrin expression for muscular dystrophy. 0.064% of 350,000 active. alpha7betagal myoblasts, beta-gal FDG fluorescence, 48 h. Potency, µM (top dose mostly 38.3 µM), for inactives: top-dose activation, most hits filed as activators. AID 624291;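 note: potency is the fitted concentration of half-maximal effect; 100% = response of the positive control SU9516; nearly all actives have a fitted effect of over 60% in size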
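Alpha7betagal+/- myoblasts (passage 13) were plated 16-24 hr, then exposed to compounds (1:260 dilution of DMSO stock) for 48 hours at 37C. After MPER lysis, β-galactosidase reporter activity was read as FDG fluorescence (ex 480/em 540) after 30 minutes.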
BCR signal inh = inhibitors of chronic active B-cell receptor signaling; AID 493014; Potency, µM (titrated, usually from 46.1 µM), inactives show top-dose activity change, negative = inhibition, most hits filed as inhibitors; 0.05% of 340,000 active; ABC-DLBCL IkBa-CBG/CBR reporter, luminescence ratio, 4 h; active = well fitted inhibition curve with a large enough effect in the signal ratio, with a control signal flat, not every such curve was filed as active; inconclusive = small, poorly fitted or top-dose-only effect, or effect the other way, or a change in a side signal; the % refers to the signal ratio;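 note: potency is the fitted concentration of half-maximal effect; plate controls were basal doxycycline-induced cells for no effect and cells given 10 µM MG132 for full effect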
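Compounds up to 46 uM were incubated four hours with TMD8 cells whose green CBG68 luciferase is fused to IkappaBalpha; red CBR luminescence normalised the signal, and concentration-effect curves were fitted to fusion, red and ratio data.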
Nrf2 activator = Nrf2 pathway activation; AREc32 ARE-luciferase reporter (MCF7-derived line), luminescence, 24 h; Potency, µM (series often up to 46.1 µM), without a hit: top-dose activation, most hits filed as activators; 0.31% of 410,000 active; AID 624171; note: potency is the fitted concentration of half-maximal effect; % of control where 0% means no effect; nearly all actives have a fitted effect of over 65% in size
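AREc32 cells carrying an ARE-driven firefly luciferase, 1000 cells/well in OPTI-MEM with 5% FBS, dosed after overnight attachment and incubated 24 hr at 37 deg C. Steady-Glo luminescence read after 30 min at RT.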
BRCA1 expr act = increases BRCA1 expression; Potency, µM (series often up to 46.1 µM), without a hit: at the top dose activation, usual class: activators; 1.1% of 380,000 active; MCF7-BRCA1-FFLuc reporter, luminescence, 48 h; response scale: scaled: vehicle 0%, 10 µM genistein 100%; AID 624202; note: potency is the fitted concentration of half-maximal effect; nearly all actives have a fitted effect of over 80% in size
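Activators of BRCA1 expression were detected as increased firefly luciferase luminescence in engineered MCF7 cells after 48 h compound incubation. Signals were scaled to genistein 10 microM as full activation.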
* hit, by the source's call; ? = inconclusive; / = not tested or not shown; [ ] = another dose, or the depositor's remark. Unless noted, calls come from the whole dose curve; as a rule, active = well fitted curve in the direction sought with a large enough effect; inconclusive = small, poorly fitted or top-dose-only effect, or another doubt; inactive = no such curve, though single readings can be large; an effect the other way counts as inactive or inconclusive.

SMILES	IL2 activator	N370S GC	a7 integrin act	BCR signal inh	Nrf2 activator	BRCA1 expr act
CCOc1ccc(C(CC(=O)O)NC(=O)C(CC)c2ccccc2)cc1 (centres undefined)	-1	-5%	25%	1%	0%	13%
S=C(NCc1ccco1)NCc1ccco1	-1	/	-4%	/	0%	-10%
Cc1ccc(SC[C@H](CC(C)C)N2CCN(C)CCC2=O)cc1	0	7%	2%	4%	1%	?
c1ccc(CSc2nnc(Cc3ccccn3)o2)cc1	0	6%	14%	?	2%	45%
CC1CCc2c(sc(/N=C/N(C)C)c2C#N)C1 (centres undefined)	-1	24%	-27%	?	4%	13µM*
O=C(COc1ccc(Cl)cc1Cl)Nc1cccc(-c2ccc(N3CCOCC3)nn2)c1	-1	-4%	13%	3%	2%	1.4µM*
Cc1ccc(CONC(=O)c2ccc(C)cc2)cc1	-1	/	-28%	?	0%	?
Cc1ccsc1C(=O)NCCc1c[nH]c2ccccc12	-1	2%	-19%	?	1%	13µM*
O=C(NC1CC1)c1sc2cc([N+](=O)[O-])ccc2c1Cl	0	2%	-1%	?	4%	53%
COc1ccc2oc(=O)c(-c3nc(C)cs3)cc2c1	-1	-5%	4%	?	3%	?
Cc1nn(-c2cc(N3CCCC3)ccc2[N+](=O)[O-])c(=O)c2ccccc12	2	7%	4%	7%	0%	-28%
Cc1ccc(N2C(=O)c3ccccc3C2Nc2ccc(S(=O)(=O)N3CCOCC3)cc2)nc1 (centres undefined)	-2	2%	-14%	1%	2%	14µM*
CC(C)NC(=O)c1cccc2c(-c3ccc(F)c(F)c3)coc12	0	/	/	/	2%[9.22 µM]	1µM*
CC(=O)n1nc(-c2ccc(C)cc2)nc1NCc1ccco1	0	-11%	13%	10%	5%	5µM*
O=C(Nc1ccc(CN2CCOCC2)cc1)c1ccccc1F	-2	3%	18%	?	0%	70%
Cc1ccc(C(=O)O/N=C(\N)c2cccnc2)cc1[N+](=O)[O-]	0	2%	4%	?	7%	11µM*
COc1ccc2nc(NC(=O)CSc3nnc(-c4ccoc4C)n3C)sc2c1	-3	4%	-35%	-8%	0%	5.6µM*
CNc1ncnc2ccc(-c3cccc(OC)c3)cc12	/	8.9µM*	/	/	/	/
Clc1ccccc1-c1nc(NCc2cccnc2)c2ccccc2n1	/	16µM*	/	/	/	/
COc1cc(CNCc2ccccn2)ccc1OCc1ccc(Cl)c(Cl)c1	-2	-28%	-32%	-1%	8%	20µM*
CSc1nc2nc(C(F)(F)F)cc(-c3ccccc3)n2n1	-1	23%	15%	?	14µM*	-32%
Cc1ccc(NC(=O)CCC(=O)c2cccs2)c(Br)c1	-3	-8%	-2%	?	3%	6.3µM*
CCC(=O)NCCc1nc2cc(NC(=O)COc3ccccc3)ccc2n1C	3	-11%	4%	?	2%	8.9µM*
Cc1ccc(S(=O)(=O)Oc2ccc(N=Nc3ccc(-c4ccc(N=Nc5c(O)ccc6cc(S(=O)(=O)O)cc(S(=O)(=O)O)c56)c(C)c4)cc3C)cc2)cc1	/	6%	/	/	/	/
O=C(Nc1cccc(C(F)(F)F)c1)C1Cc2c(-c3ccccc3Oc3ccccc3)ccnc2O1 (centres undefined)	-1	/	/	/	0%	-36%
SMILES	IL2 activator	N370S GC	a7 integrin act	BCR signal inh	Nrf2 activator	BRCA1 expr act
CCS(=O)(=O)N1CCCc2cc(C(=O)Nc3cccc(C(C)=O)c3)ccc21	/	/	/	/	5%	0%
CCN(CC)c1ccc(/C=C/C2=C3C=CC=CC3NC=C2)cc1 (centres undefined)	/	/	/	/	/	50%
CCOC(=O)C1Nc2c(F)cc(C)cc2C2c3ccccc3CC12 (centres undefined)	-1	/	-6%	/	11µM*	-26%
FC(F)(F)c1ccccc1Cc1c(-c2cccc(Br)c2)nc2c3ccccc3ccn12	0	/	/	/	13µM*	-23%
C=C(C)CSc1nnc(-c2ccc(OC)cc2)n1N	2	-25%	29%	?	0%	?
O=C(Nc1ccc(NC(=O)c2cccs2)cn1)c1ccccc1	0	1%	-16%	?	4%	63%
Cc1cccc(OCC(=O)Nc2sc3c(c2C#N)CCC3)c1	-1	5%	9%	?	3%	10µM*
O=C(c1cc(S(=O)(=O)N2CCOCC2)ccc1Cl)N1CCCCC1CO (centres undefined)	0	/	20%	5%	-1%	-4%
N#CCOc1ccc2oc(-c3ccco3)cc(=O)c2c1	/	?	/	11%	/	/
CCN(CC)S(=O)(=O)c1ccc2c(c1)N(CC(=O)Nc1ccc(OC)cc1)C(=O)CS2	/	/	/	/	0%	/
CCOc1ccccc1N1C(=O)c2ccccc2N/C1=C\N1CCN(C(=O)c2ccco2)CC1	/	/	/	/	/	0%
COc1ccc2c(c1)S/C(=C\C(=O)c1ccncc1)N2C	0	20%	10%	2%	4%	4.5µM*
N#CCSc1nccc(-c2cc(Cl)sc2Cl)n1	0	11%	24%	?	7.9µM*	-41%
CC(C)C[C@H]1COc2cc(N3CCC[C@@H]3CO)ccc2S(=O)(=O)N1	0	/	/	/	0%	4%
Cc1cc(NCCCN2CCOCC2)n2ncc(-c3ccccc3)c2n1	0	2%	-3%	-1%	3%	?
O=C(Nc1ncccc1Cl)c1ccc2c(c1)OCCO2	0	11%	0%	?	3%	8.9µM*
O=C(Nc1ccc(Br)cn1)c1coc(=O)c(Br)c1	7	7%	-15%	?	18µM*	-7%
O=C(CSc1ccccc1)Nc1ccc(-c2nc3ccccc3[nH]2)cc1	0	-10%	-25%	23%	0%	?
C1=C(c2cc3ccccc3cn2)CCCC1	1	/	9%	?	4%	10µM*
COc1ccc(C(=O)Nc2ccc(N3CCCCC3)cc2)cc1Br	1	5%	-19%	-13%	2%	3.5µM*
Nc1cc(C(=O)OCC(=O)N2CCOCC2)ccc1Cl	0	-10%	26%	?	-1%	70%
CC(C)c1ccc(C(=O)CSc2ncn[nH]2)cc1	-3	5%	-2%	?	7%	14µM*
O=C(Nc1ccc2c(c1)CCC2)Nc1ccc2c(c1)OCO2	-1	-1%	12%	-1%	1%	?
COc1ccc(S(=O)(=O)N2C[C@@H](O)COC[C@@H]3O[C@H](CC(=O)NCCCN4CCOCC4)CC[C@H]32)cc1	0	/	/	/	/	/
